Measurements: the supplement of paper PMC4466140

What follows are binders tested against AgAbp1 (assay: SPOT peptide array binding signal intensity (averaged, normalized) (arbitrary units (background-subtracted, floor 0; scale differs between SH3 domains)); higher = stronger binding of the SH3 domain to the peptide).
Description: (§1)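 GST-tagged SH3 domains from S. cerevisiae (Sc), A. gossypii (Ag), C. albicans (Ca) and S. pombe (Sp) were incubated at 10 ug/ml overnight at 4 C on cellulose SPOT membranes carrying 292 synthetic 15-mer peptides mined from the S. cerevisiae proteome (cysteines replaced by serines). Binding was detected with anti-GST antibody, HRP secondary and chemiluminescence, quantified with Genespotter, and reported as normalized spot intensities averaged over biological replicates.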

Binder | SPOT peptide array binding signal intensity
NILKRRPLKLEAPSK | 27.5

These binders were tested against AgBbc1 in the same assay as above.
Description: as §1

Binder | SPOT peptide array binding signal intensity
NILKRRPLKLEAPSK | 0.25

Each binder was assayed against AgBem1-D1 in the same assay as above.
Description: as §1

Binder | SPOT peptide array binding signal intensity
NILKRRPLKLEAPSK | 65

Each binder was assayed against AgBzz1-D1 in the same assay as above.
Description: as §1

Binder | SPOT peptide array binding signal intensity
NILKRRPLKLEAPSK | 14

These binders were tested against AgBzz1-D2 in the same assay as above.
Description: as §1

Binder | SPOT peptide array binding signal intensity
NILKRRPLKLEAPSK | 8

These binders were tested against AgCyk3 in the same assay as above.
Description: as §1

Binder | SPOT peptide array binding signal intensity
NILKRRPLKLEAPSK | ≤ 0

What follows are binders tested against AgFus1 in the same assay as above.
Description: as §1

Binder | SPOT peptide array binding signal intensity
NILKRRPLKLEAPSK | 77

The binders below were run against AgHof1 in the same assay as above.
Description: as §1

Binder | SPOT peptide array binding signal intensity
NILKRRPLKLEAPSK | 1.25

Each binder was assayed against AgHse1 in the same assay as above.
Description: as §1

Binder | SPOT peptide array binding signal intensity
NILKRRPLKLEAPSK | 1740

The binders below were run against AgLsb1 in the same assay as above.
Description: as §1

Binder | SPOT peptide array binding signal intensity
NILKRRPLKLEAPSK | 0.5

Each binder was assayed against AgLsb4 in the same assay as above.
Description: as §1

Binder | SPOT peptide array binding signal intensity
NILKRRPLKLEAPSK | 41

Each binder was assayed against AgMyo5 in the same assay as above.
Description: as §1

Binder | SPOT peptide array binding signal intensity
NILKRRPLKLEAPSK | ≤ 0

These binders were tested against AgNbp2 in the same assay as above.
Description: as §1

Binder | SPOT peptide array binding signal intensity
NILKRRPLKLEAPSK | 32

These binders were tested against AgRvs167 in the same assay as above.
Description: as §1

Binder | SPOT peptide array binding signal intensity
NILKRRPLKLEAPSK | 4.5

Each binder was assayed against AgSho1 in the same assay as above.
Description: as §1

Binder | SPOT peptide array binding signal intensity
NILKRRPLKLEAPSK | ≤ 0

These binders were tested against AgSla1-D1-D2 in the same assay as above.
Description: as §1

Binder | SPOT peptide array binding signal intensity
NILKRRPLKLEAPSK | 7

These binders were tested against AgSla1-D3 in the same assay as above.
Description: as §1

Binder | SPOT peptide array binding signal intensity
NILKRRPLKLEAPSK | ≤ 0

What follows are binders tested against CaAbp1-D1 in the same assay as above.
Description: as §1

Binder | SPOT peptide array binding signal intensity
NILKRRPLKLEAPSK | 478

The binders below were run against CaAbp1-D2 in the same assay as above.
Description: as §1

Binder | SPOT peptide array binding signal intensity
NILKRRPLKLEAPSK | 96

Each binder was assayed against CaBbc1 in the same assay as above.
Description: as §1

Binder | SPOT peptide array binding signal intensity
NILKRRPLKLEAPSK | 1.25

Each binder was assayed against CaBem1-D1 in the same assay as above.
Description: as §1

Binder | SPOT peptide array binding signal intensity
NILKRRPLKLEAPSK | ≤ 0

The binders below were run against CaBzz1-D1 in the same assay as above.
Description: as §1

Binder | SPOT peptide array binding signal intensity
NILKRRPLKLEAPSK | ≤ 0

The binders below were run against CaBzz1-D2 in the same assay as above.
Description: as §1

Binder | SPOT peptide array binding signal intensity
NILKRRPLKLEAPSK | 14

What follows are binders tested against CaCyk3 in the same assay as above.
Description: as §1

Binder | SPOT peptide array binding signal intensity
NILKRRPLKLEAPSK | 8

Each binder was assayed against CaFus1 in the same assay as above.
Description: as §1

Binder | SPOT peptide array binding signal intensity
NILKRRPLKLEAPSK | 534

These binders were tested against CaHof1 in the same assay as above.
Description: as §1

Binder | SPOT peptide array binding signal intensity
NILKRRPLKLEAPSK | 0.25

What follows are binders tested against CaHse1 in the same assay as above.
Description: as §1

Binder | SPOT peptide array binding signal intensity
NILKRRPLKLEAPSK | 27.5

The binders below were run against CaLsb1 in the same assay as above.
Description: as §1

Binder | SPOT peptide array binding signal intensity
NILKRRPLKLEAPSK | ≤ 0

What follows are binders tested against CaLsb4 in the same assay as above.
Description: as §1

Binder | SPOT peptide array binding signal intensity
NILKRRPLKLEAPSK | ≤ 0

The binders below were run against CaMyo5 in the same assay as above.
Description: as §1

Binder | SPOT peptide array binding signal intensity
NILKRRPLKLEAPSK | 1.5

The binders below were run against CaNbp2 in the same assay as above.
Description: as §1

Binder | SPOT peptide array binding signal intensity
NILKRRPLKLEAPSK | 284

The binders below were run against CaRvs167 in the same assay as above.
Description: as §1

Binder | SPOT peptide array binding signal intensity
NILKRRPLKLEAPSK | 31.7

What follows are binders tested against CaRvs167-3 in the same assay as above.
Description: as §1

Binder | SPOT peptide array binding signal intensity
NILKRRPLKLEAPSK | 24

Each binder was assayed against CaSho1 in the same assay as above.
Description: as §1

Binder | SPOT peptide array binding signal intensity
NILKRRPLKLEAPSK | 93.5

What follows are binders tested against CaSla1-D1-D2 in the same assay as above.
Description: as §1

Binder | SPOT peptide array binding signal intensity
NILKRRPLKLEAPSK | 10.5

The binders below were run against CaSla1-D3 in the same assay as above.
Description: as §1

Binder | SPOT peptide array binding signal intensity
NILKRRPLKLEAPSK | ≤ 0

Each binder was assayed against ScAbp1 in the same assay as above.
Description: as §1

Binder | SPOT peptide array binding signal intensity
NILKRRPLKLEAPSK | 296

Each binder was assayed against ScBbc1 in the same assay as above.
Description: as §1

Binder | SPOT peptide array binding signal intensity
NILKRRPLKLEAPSK | ≤ 0

The binders below were run against ScBem1-D1 in the same assay as above.
Description: as §1

Binder | SPOT peptide array binding signal intensity
NILKRRPLKLEAPSK | 10

The binders below were run against ScBzz1-D1 in the same assay as above.
Description: as §1

Binder | SPOT peptide array binding signal intensity
NILKRRPLKLEAPSK | 12

What follows are binders tested against ScBzz1-D2 in the same assay as above.
Description: as §1

Binder | SPOT peptide array binding signal intensity
NILKRRPLKLEAPSK | ≤ 0

These binders were tested against ScCyk3 in the same assay as above.
Description: as §1

Binder | SPOT peptide array binding signal intensity
NILKRRPLKLEAPSK | 33

These binders were tested against ScFus1 in the same assay as above.
Description: as §1

Binder | SPOT peptide array binding signal intensity
NILKRRPLKLEAPSK | 149

What follows are binders tested against ScHof1 in the same assay as above.
Description: as §1

Binder | SPOT peptide array binding signal intensity
NILKRRPLKLEAPSK | ≤ 0

These binders were tested against ScHse1 in the same assay as above.
Description: as §1

Binder | SPOT peptide array binding signal intensity
NILKRRPLKLEAPSK | 2660

The binders below were run against ScLsb1 in the same assay as above.
Description: as §1

Binder | SPOT peptide array binding signal intensity
NILKRRPLKLEAPSK | 2.5

The binders below were run against ScLsb2 in the same assay as above.
Description: as §1

Binder | SPOT peptide array binding signal intensity
NILKRRPLKLEAPSK | 1

The binders below were run against ScLsb3 in the same assay as above.
Description: as §1

Binder | SPOT peptide array binding signal intensity
NILKRRPLKLEAPSK | 76

Each binder was assayed against ScLsb4 in the same assay as above.
Description: as §1

Binder | SPOT peptide array binding signal intensity
NILKRRPLKLEAPSK | 2

Each binder was assayed against ScMyo3 in the same assay as above.
Description: as §1

Binder | SPOT peptide array binding signal intensity
NILKRRPLKLEAPSK | 0.25

Each binder was assayed against ScMyo5 in the same assay as above.
Description: as §1

Binder | SPOT peptide array binding signal intensity
NILKRRPLKLEAPSK | ≤ 0

Each binder was assayed against ScNbp2 in the same assay as above.
Description: as §1

Binder | SPOT peptide array binding signal intensity
NILKRRPLKLEAPSK | 46

Each binder was assayed against ScPex13 in the same assay as above.
Description: as §1

Binder | SPOT peptide array binding signal intensity
NILKRRPLKLEAPSK | ≤ 0

Each binder was assayed against ScRvs167 in the same assay as above.
Description: as §1

Binder | SPOT peptide array binding signal intensity
NILKRRPLKLEAPSK | 2.5

What follows are binders tested against ScSho1 in the same assay as above.
Description: as §1

Binder | SPOT peptide array binding signal intensity
NILKRRPLKLEAPSK | 368

The binders below were run against ScSla1-D1-D2 in the same assay as above.
Description: as §1

Binder | SPOT peptide array binding signal intensity
NILKRRPLKLEAPSK | 39

These binders were tested against ScSla1-D3 in the same assay as above.
Description: as §1

Binder | SPOT peptide array binding signal intensity
NILKRRPLKLEAPSK | ≤ 0

The binders below were run against SpAbp1-D1 in the same assay as above.
Description: as §1

Binder | SPOT peptide array binding signal intensity
NILKRRPLKLEAPSK | 64.5

Each binder was assayed against SpBbc1 in the same assay as above.
Description: as §1

Binder | SPOT peptide array binding signal intensity
NILKRRPLKLEAPSK | 0.75

The binders below were run against SpBzz1-D1 in the same assay as above.
Description: as §1

Binder | SPOT peptide array binding signal intensity
NILKRRPLKLEAPSK | 64

Each binder was assayed against SpBzz1-D2 in the same assay as above.
Description: as §1

Binder | SPOT peptide array binding signal intensity
NILKRRPLKLEAPSK | ≤ 0

What follows are binders tested against SpCyk3 in the same assay as above.
Description: as §1

Binder | SPOT peptide array binding signal intensity
NILKRRPLKLEAPSK | ≤ 0

The binders below were run against SpHof1 in the same assay as above.
Description: as §1

Binder | SPOT peptide array binding signal intensity
NILKRRPLKLEAPSK | 48.8

Each binder was assayed against SpHof1-2 in the same assay as above.
Description: as §1

Binder | SPOT peptide array binding signal intensity
NILKRRPLKLEAPSK | ≤ 0

The binders below were run against SpHof1-3 in the same assay as above.
Description: as §1

Binder | SPOT peptide array binding signal intensity
NILKRRPLKLEAPSK | 699

Each binder was assayed against SpHse1 in the same assay as above.
Description: as §1

Binder | SPOT peptide array binding signal intensity
NILKRRPLKLEAPSK | 1400

What follows are binders tested against SpLsb1 in the same assay as above.
Description: as §1

Binder | SPOT peptide array binding signal intensity
NILKRRPLKLEAPSK | 1

What follows are binders tested against SpLsb4 in the same assay as above.
Description: as §1

Binder | SPOT peptide array binding signal intensity
NILKRRPLKLEAPSK | 3.5

These binders were tested against SpMyo1 in the same assay as above.
Description: as §1

Binder | SPOT peptide array binding signal intensity
NILKRRPLKLEAPSK | ≤ 0

The binders below were run against SpNbp2 in the same assay as above.
Description: as §1

Binder | SPOT peptide array binding signal intensity
NILKRRPLKLEAPSK | 58

These binders were tested against SpPex13 in the same assay as above.
Description: as §1

Binder | SPOT peptide array binding signal intensity
NILKRRPLKLEAPSK | ≤ 0

Each binder was assayed against SpRvs167 in the same assay as above.
Description: as §1

Binder | SPOT peptide array binding signal intensity
NILKRRPLKLEAPSK | 1.33

The binders below were run against SpSla1-D1-D2 in the same assay as above.
Description: as §1

Binder | SPOT peptide array binding signal intensity
NILKRRPLKLEAPSK | 2

Each binder was assayed against SpSla1-D3 in the same assay as above.
Description: as §1

Binder | SPOT peptide array binding signal intensity
NILKRRPLKLEAPSK | ≤ 0
